Reference: the supplement of paper PMC10849652
Targets with a hit are over-represented here; the source holds about 7,900 in all. About 0.6% of all pairs of compound and target were hits.

Columns and labels:
Assay in all cases: log2 fold change, soluble protein after heating vs DMSO (PISA); higher = thermal stabilisation; K562 cells, 10 uM, 30 min; active = over 0.2 and 3.5 SD of the protein, either way, in both replicates (recomputed)
saracatinib = compound: CN1CCN(CCOc2cc(OC3CCOCC3)c3c(Nc4c(Cl)ccc5c4OCO5)ncnc3c2)CC1 [saracatinib]
Procedure, shortened: (§1)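 Soluble protein was quantified by TMTpro 16plex LC-MS/MS after channel sums were equalised. It was obtained as the supernatant after 21,000xg for 90 min from pooled aliquots of K562 cells (2×10^6 cells/mL, 10 μM compound, 30 min) heated for 3 min across 48°C-58°C and extracted in PBS with 0.5% NP-40 at 4°C. Thermal stability values are relative to control samples and come from duplicates. They are given as log2 fold changes.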

sotrastaurin = compound: CN1CCN(c2nc(C3=C(c4c[nH]c5ccccc45)C(=O)NC3=O)c3ccccc3n2)CC1 [sotrastaurin]
Procedure, shortened: as §1

alvocidib = compound: CN1CC[C@H](c2c(O)cc(O)c3c(=O)cc(-c4ccccc4Cl)oc23)[C@H](O)C1 [alvocidib]
Procedure, shortened: as §1

Tubastatin A = compound: CN1CCc2c(c3ccccc3n2Cc2ccc(C(=O)NO)cc2)C1 [Tubastatin A]
Procedure, shortened: as §1

[1] = compound: CNC(=O)C1=CC=CC=C1NC2=NC(=NC=C2Cl)NC3=C(C=C(C=C3)N4CCOCC4)OC
Procedure, shortened: as §1

defactinib = compound: CNC(=O)c1ccc(Nc2ncc(C(F)(F)F)c(NCc3nccnc3N(C)S(C)(=O)=O)n2)cc1 [defactinib]
Procedure, shortened: as §1

rucaparib = compound: CNCc1ccc(-c2[nH]c3cc(F)cc4c3c2CCNC4=O)cc1 [rucaparib]
Procedure, shortened: as §1

[2] = compound: CNc1nc(-c2ccc3c(N)n[nH]c3c2)cc(N2C[C@@H](C(=O)NC3CCCCC3)CC[C@H]2C)n1
Procedure, shortened: as §1

encorafenib = compound: COC(=O)N[C@@H](C)CNc1nccc(-c2cn(C(C)C)nc2-c2cc(Cl)cc(NS(C)(=O)=O)c2F)n1 [encorafenib]
Procedure, shortened: as §1

[3] = compound: COC(=O)[C@H](CCSC)NC(=O)C1=C(C=C(C=C1)NC[C@H](CS)N)C2=CC=CC=C2
Procedure, shortened: as §1

Measured: log2 fold change

CRK (UniProt P46108)
inactive: sotrastaurin 0 | alvocidib -0.032 | Tubastatin A 0.092 | [1] -0.003 | defactinib -0.056 | rucaparib -0.025 | [2] -0.006 | encorafenib 0.021 | [3] -0.024
active: saracatinib -0.768

CDK5RAP1 (UniProt Q96SZ6)
active: Tubastatin A -0.238
inactive: saracatinib 0.192 | sotrastaurin 0.072 | alvocidib -0.077 | [1] 0.044 | defactinib 0.022 | rucaparib 0.035 | [2] 0.057 | encorafenib 0.053 | [3] -0.048

CNN2 (UniProt Q99439)
inactive: saracatinib 0.004 | sotrastaurin -0.161 | alvocidib -0.024 | Tubastatin A 0 | [1] -0.003 | defactinib -0.087 | rucaparib -0.008 | [2] -0.077 | encorafenib 0.023 | [3] 0

CDK8 (UniProt P49336)
active: alvocidib 0.66
inactive: saracatinib -0.006 | sotrastaurin 0.074 | Tubastatin A -0.1 | [1] 0.053 | defactinib -0.059 | rucaparib 0.192 | [2] 0.018 | encorafenib -0.002 | [3] 0.064

CCM2 isoform 2 (UniProt Q9BSQ5)
inactive: saracatinib -0.01 | sotrastaurin 0.056 | alvocidib -0.022 | Tubastatin A 0.073 | [1] -0.061 | defactinib -0.107 | rucaparib 0.03 | [2] 0.087 | encorafenib 0.118 | [3] -0.033

CDC123 (UniProt O75794)
inactive: saracatinib -0.039 | sotrastaurin 0.073 | alvocidib -0.033 | Tubastatin A 0.075 | [1] -0.043 | defactinib 0.008 | rucaparib -0.017 | [2] -0.041 | encorafenib 0.052 | [3] -0.032

CNOT1 (UniProt A5YKK6)
Sequence of UniProt A5YKK6 (A5YKK6 whole entry, looked up): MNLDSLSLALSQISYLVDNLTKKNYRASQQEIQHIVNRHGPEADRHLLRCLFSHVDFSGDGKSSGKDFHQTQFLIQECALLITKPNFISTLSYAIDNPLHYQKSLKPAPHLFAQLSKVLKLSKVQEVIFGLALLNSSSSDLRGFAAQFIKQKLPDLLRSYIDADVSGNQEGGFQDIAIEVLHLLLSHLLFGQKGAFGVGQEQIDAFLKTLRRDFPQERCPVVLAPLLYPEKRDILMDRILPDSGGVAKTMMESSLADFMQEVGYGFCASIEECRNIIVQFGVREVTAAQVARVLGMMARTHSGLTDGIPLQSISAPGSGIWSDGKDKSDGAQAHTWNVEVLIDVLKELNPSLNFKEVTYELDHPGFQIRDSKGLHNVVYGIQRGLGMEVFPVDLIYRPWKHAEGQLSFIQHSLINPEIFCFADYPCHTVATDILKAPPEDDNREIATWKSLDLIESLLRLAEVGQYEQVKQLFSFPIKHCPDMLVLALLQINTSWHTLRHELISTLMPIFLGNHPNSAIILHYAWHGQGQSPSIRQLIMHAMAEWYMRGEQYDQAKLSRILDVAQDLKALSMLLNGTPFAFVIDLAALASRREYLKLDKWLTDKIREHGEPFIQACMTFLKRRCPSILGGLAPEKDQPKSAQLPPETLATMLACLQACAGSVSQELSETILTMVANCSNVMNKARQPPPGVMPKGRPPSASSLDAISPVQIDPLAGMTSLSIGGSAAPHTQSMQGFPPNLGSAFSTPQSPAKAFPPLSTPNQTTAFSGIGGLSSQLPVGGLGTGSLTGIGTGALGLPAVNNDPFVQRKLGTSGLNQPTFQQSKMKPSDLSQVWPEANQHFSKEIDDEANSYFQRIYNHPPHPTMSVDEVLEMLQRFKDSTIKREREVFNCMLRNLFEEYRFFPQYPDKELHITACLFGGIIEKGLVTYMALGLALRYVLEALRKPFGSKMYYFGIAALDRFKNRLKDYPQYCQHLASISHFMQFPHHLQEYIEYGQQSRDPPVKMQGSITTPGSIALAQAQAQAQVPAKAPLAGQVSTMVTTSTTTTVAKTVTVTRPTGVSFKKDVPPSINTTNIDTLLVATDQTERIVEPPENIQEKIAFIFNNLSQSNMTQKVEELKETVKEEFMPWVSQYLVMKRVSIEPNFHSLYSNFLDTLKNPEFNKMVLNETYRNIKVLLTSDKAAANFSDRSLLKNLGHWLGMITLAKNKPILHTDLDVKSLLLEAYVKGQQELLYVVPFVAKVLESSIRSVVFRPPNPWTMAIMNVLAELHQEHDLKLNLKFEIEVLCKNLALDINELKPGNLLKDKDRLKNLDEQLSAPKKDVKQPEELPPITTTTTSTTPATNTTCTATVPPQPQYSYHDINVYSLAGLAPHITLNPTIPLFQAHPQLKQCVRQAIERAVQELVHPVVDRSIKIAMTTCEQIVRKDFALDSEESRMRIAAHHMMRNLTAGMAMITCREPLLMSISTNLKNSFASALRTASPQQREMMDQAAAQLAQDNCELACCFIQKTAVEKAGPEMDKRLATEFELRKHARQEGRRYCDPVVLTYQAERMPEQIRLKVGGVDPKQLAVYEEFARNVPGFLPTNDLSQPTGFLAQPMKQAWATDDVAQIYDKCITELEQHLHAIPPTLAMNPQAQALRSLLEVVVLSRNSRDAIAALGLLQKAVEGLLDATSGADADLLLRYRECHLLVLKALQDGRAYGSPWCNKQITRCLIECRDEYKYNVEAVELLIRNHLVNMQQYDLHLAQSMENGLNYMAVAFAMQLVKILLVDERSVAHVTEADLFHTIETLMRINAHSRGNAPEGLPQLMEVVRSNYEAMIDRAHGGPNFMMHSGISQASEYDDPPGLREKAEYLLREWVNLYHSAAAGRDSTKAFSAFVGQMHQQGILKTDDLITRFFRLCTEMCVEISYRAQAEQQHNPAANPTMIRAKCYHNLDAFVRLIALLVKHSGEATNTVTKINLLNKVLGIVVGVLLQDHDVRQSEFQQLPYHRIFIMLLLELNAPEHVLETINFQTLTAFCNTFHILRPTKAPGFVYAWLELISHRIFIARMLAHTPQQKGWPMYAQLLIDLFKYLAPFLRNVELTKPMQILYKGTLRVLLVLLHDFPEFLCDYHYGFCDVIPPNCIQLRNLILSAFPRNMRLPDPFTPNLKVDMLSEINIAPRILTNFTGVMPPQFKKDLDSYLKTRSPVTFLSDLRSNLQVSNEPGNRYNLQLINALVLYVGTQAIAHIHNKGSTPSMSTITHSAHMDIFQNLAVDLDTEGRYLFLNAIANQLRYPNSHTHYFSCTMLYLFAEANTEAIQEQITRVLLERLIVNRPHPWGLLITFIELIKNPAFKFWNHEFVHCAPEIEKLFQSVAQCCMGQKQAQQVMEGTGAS
inactive: saracatinib -0.025 | sotrastaurin -0.087 | alvocidib -0.051 | Tubastatin A -0.003 | [1] 0.03 | defactinib -0.057 | rucaparib 0.077 | [2] 0.024 | encorafenib 0.074 | [3] -0.031

COMMD2 (UniProt Q86X83)
active: [1] 0.411
inactive: saracatinib -0.17 | sotrastaurin 0.043 | alvocidib -0.078 | Tubastatin A 0.179 | defactinib -0.088 | rucaparib 0.034 | [2] 0.039 | encorafenib -0.005 | [3] 0.012

CHAMP1 (UniProt Q96JM3)
inactive: saracatinib 0.103 | sotrastaurin -0.007 | alvocidib -0.139 | Tubastatin A -0.036 | [1] -0.064 | defactinib -0.104 | rucaparib 0.053 | [2] -0.001 | encorafenib 0.048 | [3] 0.049

CDC42EP1 (UniProt Q00587)
inactive: saracatinib -0.017 | sotrastaurin 0.025 | alvocidib -0.146 | Tubastatin A 0.001 | [1] -0.303 | defactinib -0.144 | rucaparib -0.002 | [2] 0.016 | encorafenib -0.017 | [3] 0.007

CETN2 (UniProt P41208)
inactive: saracatinib 0.095 | sotrastaurin 0.077 | alvocidib -0.013 | Tubastatin A -0.128 | [1] -0.03 | defactinib -0.054 | rucaparib 0.031 | [2] 0.058 | encorafenib -0.079 | [3] 0.06

CHMP4B (UniProt Q9H444)
Sequence of UniProt Q9H444 (Q9H444 whole entry, looked up): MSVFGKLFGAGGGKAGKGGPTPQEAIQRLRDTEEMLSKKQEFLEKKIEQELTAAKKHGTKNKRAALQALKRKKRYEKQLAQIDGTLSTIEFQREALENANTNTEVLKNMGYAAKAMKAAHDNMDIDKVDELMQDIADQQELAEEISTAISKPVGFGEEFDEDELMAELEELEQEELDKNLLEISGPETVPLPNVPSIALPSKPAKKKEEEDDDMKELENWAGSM
inactive: saracatinib 0.021 | sotrastaurin -0.061 | alvocidib 0.017 | Tubastatin A -0.024 | [1] -0.026 | defactinib -0.017 | rucaparib 0.02 | [2] -0.019 | encorafenib -0.055 | [3] 0.054

CD55 isoform 7 (UniProt P08174)
inactive: saracatinib 0.06 | sotrastaurin -0.01 | alvocidib 0.03 | Tubastatin A 0.033 | [1] 0.012 | defactinib 0.007 | rucaparib 0.022 | [2] 0.028 | encorafenib -0.016 | [3] 0.039

CHEK1 (UniProt O14757)
Sequence of UniProt O14757 (O14757 whole entry, looked up): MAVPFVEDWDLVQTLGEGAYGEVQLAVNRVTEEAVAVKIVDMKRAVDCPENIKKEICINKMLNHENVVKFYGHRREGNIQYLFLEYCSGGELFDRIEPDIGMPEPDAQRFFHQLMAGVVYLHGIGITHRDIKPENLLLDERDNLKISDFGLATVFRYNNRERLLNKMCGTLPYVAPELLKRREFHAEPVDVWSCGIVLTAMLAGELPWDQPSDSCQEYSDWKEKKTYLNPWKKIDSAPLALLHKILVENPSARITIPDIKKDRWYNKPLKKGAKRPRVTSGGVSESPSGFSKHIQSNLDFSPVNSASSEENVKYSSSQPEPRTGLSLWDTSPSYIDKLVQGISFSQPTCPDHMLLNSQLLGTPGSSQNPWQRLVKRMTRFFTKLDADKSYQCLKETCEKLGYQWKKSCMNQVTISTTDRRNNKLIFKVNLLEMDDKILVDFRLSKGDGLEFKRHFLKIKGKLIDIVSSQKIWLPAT
inactive: saracatinib 0 | alvocidib -0.041 | Tubastatin A 0.09 | defactinib -0.031 | rucaparib -0.071 | [2] 0.003 | encorafenib 0.043 | [3] 0
active: sotrastaurin -0.271 | [1] -0.32

CHCHD4 isoform 2 (UniProt Q8N4Q1)
Sequence of UniProt Q8N4Q1 (Q8N4Q1 whole entry, looked up): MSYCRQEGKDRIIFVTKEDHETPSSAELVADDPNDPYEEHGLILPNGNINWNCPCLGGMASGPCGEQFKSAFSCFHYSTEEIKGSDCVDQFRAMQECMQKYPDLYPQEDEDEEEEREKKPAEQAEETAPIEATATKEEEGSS
inactive: saracatinib 0.277 | sotrastaurin 0.003 | alvocidib -0.14 | Tubastatin A 0.061 | [1] 0.199 | defactinib -0.049 | rucaparib -0.007 | [2] 0.202 | encorafenib -0.046 | [3] -0.034

CDK6 (UniProt Q00534)
inactive: saracatinib 0.002 | sotrastaurin -0.005 | alvocidib 0.01 | Tubastatin A 0.022 | [1] 0.016 | defactinib -0.029 | rucaparib 0.065 | [2] -0.02 | encorafenib 0.011 | [3] 0.004

CD53 (UniProt P19397)
inactive: saracatinib -0.22 | sotrastaurin 0.087 | alvocidib -0.06 | Tubastatin A 0.009 | [1] -0.21 | defactinib -0.069 | rucaparib -0.032 | [2] 0.125 | encorafenib -0.006 | [3] 0.051

CHKA (UniProt P35790)
inactive: saracatinib 0.028 | sotrastaurin 0.107 | alvocidib 0.064 | Tubastatin A 0.148 | [1] -0.033 | defactinib 0.006 | rucaparib 0.046 | [2] -0.027 | encorafenib -0.107 | [3] 0.056

CNOT4 isoform 6 (UniProt O95628)
inactive: saracatinib 0 | sotrastaurin 0.003 | alvocidib -0.095 | Tubastatin A -0.003 | [1] -0.014 | defactinib -0.03 | rucaparib -0.044 | [2] -0.07 | encorafenib -0.023 | [3] -0.015

CELF2 isoform 3 (UniProt O95319)
inactive: saracatinib -0.011 | sotrastaurin 0.076 | alvocidib 0.036 | Tubastatin A -0.102 | [1] -0.034 | defactinib 0.098 | rucaparib 0.125 | [2] -0.099 | encorafenib -0.041 | [3] -0.032

CMTM3 (UniProt Q96MX0)
Sequence of UniProt Q96MX0 (Q96MX0 whole entry, looked up): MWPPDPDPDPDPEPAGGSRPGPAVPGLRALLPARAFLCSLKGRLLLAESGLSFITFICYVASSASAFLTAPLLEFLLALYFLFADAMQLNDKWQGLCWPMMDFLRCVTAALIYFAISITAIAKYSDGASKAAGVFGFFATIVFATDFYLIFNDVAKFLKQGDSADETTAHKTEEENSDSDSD
inactive: saracatinib -0.006 | sotrastaurin -0.01 | alvocidib -0.022 | Tubastatin A -0.012 | [1] -0.019 | defactinib -0.096 | rucaparib 0.129 | [2] -0.075 | encorafenib -0.072 | [3] 0.05

CBR1 (UniProt P16152)
Sequence of UniProt P16152 (P16152 whole entry, looked up): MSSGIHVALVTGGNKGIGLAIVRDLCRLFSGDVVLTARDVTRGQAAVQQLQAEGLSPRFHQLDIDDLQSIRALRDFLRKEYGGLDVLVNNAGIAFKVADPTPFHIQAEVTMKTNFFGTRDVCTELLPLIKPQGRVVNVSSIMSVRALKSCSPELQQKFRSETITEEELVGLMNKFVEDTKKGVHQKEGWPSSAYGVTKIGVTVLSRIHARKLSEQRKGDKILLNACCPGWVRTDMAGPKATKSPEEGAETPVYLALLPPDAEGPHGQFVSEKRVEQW
inactive: saracatinib 0.02 | sotrastaurin -0.005 | alvocidib -0.098 | Tubastatin A -0.059 | [1] 0.011 | defactinib -0.041 | rucaparib -0.01 | [2] -0.003 | encorafenib -0.024 | [3] 0.004

CCDC167 (UniProt Q9P0B6)
inactive: saracatinib -0.05 | sotrastaurin -0.018 | alvocidib 0.061 | Tubastatin A -0.063 | [1] -0.006 | rucaparib 0.021 | [2] 0.104 | encorafenib -0.037

CRKL (UniProt P46109)
inactive: sotrastaurin 0.003 | alvocidib -0.044 | Tubastatin A 0.003 | [1] -0.01 | defactinib -0.052 | rucaparib -0.001 | [2] 0 | encorafenib 0.016 | [3] 0.008
active: saracatinib -1.42

CHAF1A (UniProt Q13111)
Sequence of UniProt Q13111 (Q13111 whole entry, looked up): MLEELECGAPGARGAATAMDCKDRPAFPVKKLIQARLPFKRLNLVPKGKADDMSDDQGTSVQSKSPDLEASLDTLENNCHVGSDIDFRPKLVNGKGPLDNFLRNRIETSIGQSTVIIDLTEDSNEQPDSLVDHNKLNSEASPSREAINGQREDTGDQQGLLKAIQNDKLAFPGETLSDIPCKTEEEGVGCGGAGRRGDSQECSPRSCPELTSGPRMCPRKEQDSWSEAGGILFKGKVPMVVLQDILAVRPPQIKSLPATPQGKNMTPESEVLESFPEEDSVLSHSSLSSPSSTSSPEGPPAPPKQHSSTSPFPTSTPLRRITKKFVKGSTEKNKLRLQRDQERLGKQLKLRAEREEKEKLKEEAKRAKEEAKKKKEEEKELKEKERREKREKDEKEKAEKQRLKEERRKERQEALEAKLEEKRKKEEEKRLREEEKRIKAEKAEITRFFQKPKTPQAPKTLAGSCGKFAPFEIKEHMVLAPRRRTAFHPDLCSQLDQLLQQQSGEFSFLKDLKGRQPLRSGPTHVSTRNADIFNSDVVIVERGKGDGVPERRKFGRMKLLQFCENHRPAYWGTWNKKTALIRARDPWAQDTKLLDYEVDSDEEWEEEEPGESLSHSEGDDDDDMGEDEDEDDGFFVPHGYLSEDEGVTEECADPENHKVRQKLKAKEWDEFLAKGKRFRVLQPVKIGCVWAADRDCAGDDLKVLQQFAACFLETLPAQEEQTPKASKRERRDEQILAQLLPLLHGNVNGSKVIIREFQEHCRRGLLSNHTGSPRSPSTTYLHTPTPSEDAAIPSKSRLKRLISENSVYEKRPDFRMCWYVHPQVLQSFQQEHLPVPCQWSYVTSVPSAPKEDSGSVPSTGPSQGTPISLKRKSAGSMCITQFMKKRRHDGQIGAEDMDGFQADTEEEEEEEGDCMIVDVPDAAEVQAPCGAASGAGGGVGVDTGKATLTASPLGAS
inactive: saracatinib 0.008 | sotrastaurin 0.004 | alvocidib 0.041 | [1] 0.133 | rucaparib 0.198 | [2] -0.125 | encorafenib 0.094

CDK4 (UniProt P11802)
Sequence of UniProt P11802 (P11802 whole entry, looked up): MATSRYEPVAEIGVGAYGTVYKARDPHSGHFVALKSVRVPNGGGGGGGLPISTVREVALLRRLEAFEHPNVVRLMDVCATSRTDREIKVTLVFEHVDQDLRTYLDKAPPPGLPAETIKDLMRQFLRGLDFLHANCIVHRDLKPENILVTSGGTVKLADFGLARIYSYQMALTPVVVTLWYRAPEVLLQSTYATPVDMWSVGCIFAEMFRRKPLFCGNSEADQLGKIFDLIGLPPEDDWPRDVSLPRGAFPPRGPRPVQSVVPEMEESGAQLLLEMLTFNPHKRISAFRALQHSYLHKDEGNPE
inactive: saracatinib -0.03 | sotrastaurin -0.028 | alvocidib 0.098 | [1] 0.07 | defactinib -0.039 | rucaparib 0.051 | [2] -0.057 | encorafenib -0.008 | [3] -0.07
